Screens deposited in PubChem by National Center for Advancing Translational Sciences (NCATS).
In the library only some 1.8% were active in any assay of this set; here they are far more common.
Mito fusion yeast: inhibitors of mitochondrial division or activators of mitochondrial fusion; S. cerevisiae fusion-defective mutant growth rescue, CellTiterGlo 48 h; Potency, µM (doses to about 46.1 µM), for inactives: at the highest dose growth rescue (activation), actives largely listed as activators; 320,000 compounds, 0.23% hits; AID 485298; note: potency is the fitted concentration of half-maximal effect; % of control where 0% means no effect; nearly all actives have a fitted effect of over 45% in size
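Yeast fusion mutant, YPEG (non-fermentable carbon), compound, 48 h at 37C non-permissive; CellTiterGlo added, 10 min RT, luminescence read. Rescued growth = division inhibition.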
AT treatment: potential ataxia-telangiectasia treatment; F2112 A-T fibroblasts, KAP-1 phosphorylation AlphaLISA; neocarzinostatin DNA damage 30 min before lysis; Potency, µM (top dose mostly 57.5 µM), for the others: at the highest dose activation, usual class: activators; 320,000 compounds, 0.19% hits; note: potency is the fitted concentration of half-maximal effect; % of control where 0% means no effect; nearly all actives have a fitted effect of over 45% in size
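ATM-like activity read as KAP-1 phosphorylation via AlphaLISA donor/acceptor antibody pairs after lysis and 6 hr at 25C. Cells were ATM-null patient fibroblasts (F2112, hTERT), dosed 60 min, then exposed to the DSB inducer NCS for 30 min.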
ClpP mod: qHTS Assay for Activators of ClpP | purified B. subtilis ClpP, FRET peptide cleavage, 20 min | AID 651965, 2013 | Potency, µM (doses to about 57.5 µM), without a hit: top-dose activity change, negative = active | 340,000 compounds, 1.9% hits; active = well fitted falling curve with a large enough effect; inconclusive = small, poorly fitted or top-dose-only effect; inactive = no such curve, though single readings can be large or run the other way; note: potency is the fitted concentration of half-maximal effect; the source files actives as falling curves though it sought activators and does not explain the sign; nearly all actives have a fitted effect of over 65% in size
Target sequence (P80244 whole entry, looked up): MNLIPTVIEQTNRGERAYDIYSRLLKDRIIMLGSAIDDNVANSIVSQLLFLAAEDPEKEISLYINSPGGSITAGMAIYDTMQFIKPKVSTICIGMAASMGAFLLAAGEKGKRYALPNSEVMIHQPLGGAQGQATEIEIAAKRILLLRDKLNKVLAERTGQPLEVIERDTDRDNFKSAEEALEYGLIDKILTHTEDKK
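Purified B. subtilis ClpP, 10 microg/mL final in Tris/HCl pH8 with KCl, BSA, glycerol and Tween-20, cleaved an Abz/nitrotyrosine-quenched decapeptide. Fluorescence (ex 320, em 430) was read at 0 and 20 min at room temperature. Delta was normalized to 5.8 microM ADEP and DMSO/no-enzyme controls.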
GRP78 ERSR act: inducers of ER stress response in human glioma cells; U87-MG GRP78 promoter luciferase reporter, 16 h; Potency, µM, inactives show top-dose activation, actives largely listed as activators; 420,000 compounds, 0.02% hits; note: potency is the fitted concentration of half-maximal effect; series mostly up to about 76 µM; % of control where 0% means no effect; nearly all actives have a fitted effect of over 35% in size
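Stably transfected U87-MG human glioma cells carrying a GRP78-based luminescent sensor were seeded at 1000 cells/well, pin-dosed with compounds and incubated 16 h. Luciferase reagent was then added, and end-point luminescence was read after 10 min at room temperature.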
TCR act: activates T cell receptor signaling | Potency, µM (titrated, usually from 9.22 µM), inactives show at the highest dose activation of IL-2 secretion, hits mostly activators | 330,000 tested, under 10 active | primary human leukocytes, anti-CD3, IL-2 HTRF, 48 h; note: % of control where 0% means no effect
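Primary human leukocytes incubated 48 hr with anti-CD3 beads plus compound, without co-stimulation. Secreted IL-2 measured by HTRF (europium cryptate/d2 anti-IL-2 pair, 320 nm excitation, 665 nm emission).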
MBNL1-CUG inh: blocks human MBNL1 binding to CUG repeat RNA; TR-FRET MBNL1-His/biotin-(CUG)12 binding, 665/545 ratio; 280,000 compounds, 0.036% hits; Potency, µM (titrated, usually from 57.5 µM), without a hit: at the top dose activity change, negative = inhibition, most hits filed as inhibitors; Q9NR56; active = well fitted inhibition curve with a large enough effect in the signal ratio, with a control signal flat, not every such curve was filed as active; inconclusive = small, poorly fitted or top-dose-only effect, or effect the other way, or a change in a side signal; inactive = no such curve, though single readings can be large or run the other way; the % refers to the signal ratio; note: potency is the fitted concentration of half-maximal effect; % is set by controls: 0 for no effect and ±100 for the full control effect
Target sequence (Q9NR56 whole entry, looked up): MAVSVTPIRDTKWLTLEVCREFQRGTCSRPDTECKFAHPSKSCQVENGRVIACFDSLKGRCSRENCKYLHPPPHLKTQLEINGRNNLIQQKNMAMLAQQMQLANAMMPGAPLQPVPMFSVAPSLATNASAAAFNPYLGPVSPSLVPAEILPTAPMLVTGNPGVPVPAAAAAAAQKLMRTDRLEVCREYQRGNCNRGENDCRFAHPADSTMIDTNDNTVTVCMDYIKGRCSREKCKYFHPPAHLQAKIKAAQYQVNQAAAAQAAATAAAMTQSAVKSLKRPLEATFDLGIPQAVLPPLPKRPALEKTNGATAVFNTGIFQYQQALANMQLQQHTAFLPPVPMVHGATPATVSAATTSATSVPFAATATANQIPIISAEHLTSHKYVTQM
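Compound titration spanned 92 nM–58 uM against the MBNL1-His/biotin-(CUG)12 complex. After 60 min at room temperature with 5 nM streptavidin-XL665 and 0.055 ng/ul terbium anti-His, ratiometric 665/545 nm emission (Ex 340 nm) normalized to controls.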
* = called active by the depositor; [ ] = another dose, or the depositor's remark. Unless noted, calls come from the whole dose curve; as a rule, active = well fitted curve in the direction sought with a large enough effect; inconclusive = small, poorly fitted or top-dose-only effect, or another doubt; inactive = no such curve, though single readings can be large; an effect the other way counts as inactive or inconclusive.

How did CN(C)C(=O)CSc1nnc(-c2cc(-c3cccs3)nc3ccccc23)o1 do in these assays?
Mito fusion yeast: -2%; AT treatment: 3%; ClpP mod: 25µM*; GRP78 ERSR act: 0%; TCR act: -11%; MBNL1-CUG inh: 14%

How did Cc1c(C(=O)NCCC2CCCN2C)cnn1-c1nccc(-c2ccccc2F)n1 (configuration not stated) do in these assays?
GRP78 ERSR act: -3%

Results for c1ccc2c3c([nH]c2c1)-c1[nH]ncc1CC3 ?
Mito fusion yeast: -11%; AT treatment: 12%; ClpP mod: 13µM*; GRP78 ERSR act: 8%; TCR act: -2%; MBNL1-CUG inh: -5%

How did O=C(c1cccc(F)c1)N1CCCN(C(=O)c2cccc(F)c2)CC1 do in these assays?
Mito fusion yeast: 0%; AT treatment: -7%; ClpP mod: 1%; GRP78 ERSR act: -4%; TCR act: -4%[46.1 µM]

How did CCOC(=O)C1CCN(C(=O)c2cn(CCOC)c(=O)c3c2c2ccccc2n3C)CC1 do in these assays?
Mito fusion yeast: -8%; AT treatment: -4%; ClpP mod: 7.9µM*; GRP78 ERSR act: 0%; TCR act: -6%; MBNL1-CUG inh: 7%

What do the screens show for `CC(CN1CCOCC1)C(Cc1ccccc1)(Cc1ccccc1)C(=O)N1CCCC1` (configuration not stated)?
GRP78 ERSR act: -3%

What do the screens show for `COc1ccc(OCc2cc(=O)[nH]c3ccccc23)cc1`?
Mito fusion yeast: 1%; AT treatment: 3%; ClpP mod: 16µM*; GRP78 ERSR act: -1%; MBNL1-CUG inh: 1%

Results for CCCN1C2CCCC1CC(NC(=O)c1cccc([N+](=O)[O-])c1)C2 (configuration not stated) ?
Mito fusion yeast: -2%; AT treatment: 3%; ClpP mod: 28µM*; GRP78 ERSR act: -1%; TCR act: 5%; MBNL1-CUG inh: inconclusive

What do the screens show for `CC1(C)CC(=O)c2cc(C(=O)NC3CCSC3=O)c(=O)n(-c3ccccc3)c2C1` (configuration not stated)?
Mito fusion yeast: 1%; AT treatment: 1%; ClpP mod: 25µM*; GRP78 ERSR act: -2%; TCR act: -2%; MBNL1-CUG inh: 1%

What do the screens show for `COc1ccc(/C=N/n2c(N)c(S(=O)(=O)c3cccs3)c3nc4ccccc4nc32)cc1OC`?
Mito fusion yeast: 0%; AT treatment: 6%; ClpP mod: 13µM*; GRP78 ERSR act: -3%; TCR act: -5%; MBNL1-CUG inh: 0%

Results for COC(=O)c1ccc2c(=O)n(CCCCCC(=O)O)c(=O)[nH]c2c1 ?
Mito fusion yeast: -4%; AT treatment: -15%; ClpP mod: 28µM*; GRP78 ERSR act: -11%; TCR act: 7%; MBNL1-CUG inh: 8%

What do the screens show for `COc1ccc(NS(=O)(=O)c2ccc(NC(=O)c3ccc(N(C)S(C)(=O)=O)cc3)cc2)c(OC)c1`?
Mito fusion yeast: -5%; AT treatment: 6%; ClpP mod: 25µM*; GRP78 ERSR act: -6%; TCR act: 0%[46.1 µM]

How did Cc1c(-c2ccccc2Br)nc2ccccc2c1C(=O)O do in these assays?
ClpP mod: -2%; GRP78 ERSR act: -3%; TCR act: -5%

Results for Cc1ccc2oc(C(=O)Nc3cccc(-c4nc5ccccc5s4)c3)c(C)c2c1 ?
ClpP mod: inconclusive; GRP78 ERSR act: -1%

What do the screens show for `CC(C)(Oc1ccc(Cl)cc1)C(=O)NC1CCCCC1`?
Mito fusion yeast: 26%; AT treatment: 14%; ClpP mod: 20µM*; GRP78 ERSR act: -5%; TCR act: 2%

How did COc1ccccc1CNc1ncnc2c1c(-c1ccccc1)cn2-c1cccc(C)c1 do in these assays?
ClpP mod: 28µM*; GRP78 ERSR act: -3%

What do the screens show for `COc1ccc(C2Nc3ccccc3C(=O)N2c2ccc(C)cc2)cc1COc1ccccn1` (configuration not stated)?
Mito fusion yeast: -1%; AT treatment: 2%; ClpP mod: 32µM*; GRP78 ERSR act: 1%; TCR act: -5%[46.1 µM]; MBNL1-CUG inh: -8%

How did CCN(CC(=O)NCc1cccs1)C(=O)/C=C/c1cc(OC)c(OC)c(OC)c1 do in these assays?
Mito fusion yeast: 1%; AT treatment: 5%; ClpP mod: 16µM*; GRP78 ERSR act: -5%; TCR act: 4%

What do the screens show for `COc1cc2c3nnc(-c4ccc(F)cc4)c-3cn(Cc3ccc(C)cc3)c2cc1OC`?
Mito fusion yeast: -5%; AT treatment: inconclusive; ClpP mod: 20µM*; GRP78 ERSR act: -8%; TCR act: 3%; MBNL1-CUG inh: -13%

What do the screens show for `Cc1c(C)c2cc(Cl)c(O)c(CN3CCCC(C)C3)c2oc1=O` (configuration not stated)?
Mito fusion yeast: 6%; AT treatment: 10%; ClpP mod: 6.3µM*; GRP78 ERSR act: -3%; TCR act: 0%; MBNL1-CUG inh: 27%

What do the screens show for `O=C(Cn1cnc2c(cnn2-c2ccccc2)c1=O)N1CCN(c2ccc(F)cc2)CC1`?
Mito fusion yeast: -1%; AT treatment: 0%; ClpP mod: -2%; GRP78 ERSR act: -3%; TCR act: -6%; MBNL1-CUG inh: -4%

How did CCCNC(=O)Cc1c(O)c2ccccc2[nH]c1=O do in these assays?
Mito fusion yeast: 1%; AT treatment: 2%; ClpP mod: inconclusive; GRP78 ERSR act: -4%; TCR act: -10%; MBNL1-CUG inh: 1%

How did Cc1cc(C)nc(SCc2cc(=O)c(OC(=O)c3ccc(S(=O)(=O)N(C)C)cc3)co2)n1 do in these assays?
Mito fusion yeast: 4%; AT treatment: 6%; ClpP mod: 2.8µM*; GRP78 ERSR act: -4%; TCR act: 0%[46.1 µM]; MBNL1-CUG inh: -28%

What do the screens show for `O=C(c1cccnc1)C1CCCN(Cc2ccc3c(c2)CN(C(=O)c2cnccn2)CCO3)C1` (configuration not stated)?
GRP78 ERSR act: -4%

Results for c1ccc(-c2nnc(CN3CCCCC3)o2)cc1 ?
Mito fusion yeast: 13%; AT treatment: 45µM*; ClpP mod: -1%; GRP78 ERSR act: -2%; TCR act: -5%; MBNL1-CUG inh: -4%

How did CCCn1nc(Oc2nc(SC)nc(N(C)C)n2)ccc1=O do in these assays?
Mito fusion yeast: 0%; AT treatment: 1%; ClpP mod: 25µM*; GRP78 ERSR act: -6%; TCR act: 13%; MBNL1-CUG inh: 1%

How did Cc1nn(Cc2ccccc2)c(C)c1/C=N/NC(=O)c1ccccc1O do in these assays?
Mito fusion yeast: 5%; AT treatment: 32µM*; ClpP mod: -8%; GRP78 ERSR act: 7%; TCR act: 0%; MBNL1-CUG inh: -3%
